Data published in PubChem BioAssay (NCATS).
Values joined by “and” are separate entries in the source; they are usually repeats but may differ in a detail not shown here. Equal values may be shown once. Results filed as inconclusive are left out. For part of these data: Entries with a potency or affinity are not part of this list. Active and inactive are the calls of the source. Unless noted, no rule for the calls is given here.

What was measured:
[1] = qHTS profiling for inhibitors of Plasmodium falciparum (3D7) proliferation (AID 743322);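 also: infected erythrocytes exposed to compound for 72 h before lysis; 100% = DMSO vehicle wells and 0% = 0.29 µM artemisinin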; conditions: P. falciparum 3D7 proliferation; at 28.7 µM (top of the series)
How it was run: (§1)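 Parasite DNA was quantified by SYBR Green I fluorescence (ex 485, em 535 nm) after overnight lysis in saponin/Triton buffer at room temperature. Cultures at 0.3% parasitemia and 2.5% hematocrit were first exposed to compound for 72 h at 37 C; signals were normalised to artemisinin (0.29 uM) and vehicle wells.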

[2] = qHTS profiling for inhibitors of Plasmodium falciparum (DD2) proliferation (AID 743323); conditions: lower = more inhibition; at 28.7 µM (top of the series)
How it was run: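 1536-well qHTS; infected RBCs 0.3% parasitemia/2.5% Hct final; cpd 72 h 37 C 5% CO2; lysis buffer + SYBR Green I, o/n RT dark; FI 485/535; norm. to 0.29 uM artemisinin and DMSO, plate-stack corrected.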

[3] = qHTS profiling of the MIPE4 collection as inhibitors of Plasmodium falciparum (3D7) proliferation (AID 743344);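 also: scaled between DMSO vehicle wells and 0.29 µM artemisinin as full inhibition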; conditions: P. falciparum 3D7 in erythrocytes, SYBR Green DNA fluorescence, 72 h; at 28.5 µM (top of the series) unless noted
How it was run: as §1

[4] = qHTS profiling of the MIPE4 collection as inhibitors of Plasmodium falciparum (DD2) proliferation (AID 743345); conditions: P. falciparum Dd2 in erythrocytes, SYBR Green DNA, 72 h; at 28.5 µM (top of the series) unless noted
How it was run: as §1

[5] = qHTS profiling of the MIPE4 collection as inhibitors of Plasmodium falciparum (DD2) proliferation (Rep 2) (AID 743346); conditions: P. falciparum Dd2 in erythrocytes, SYBR Green DNA, 72 h; at 28.5 µM (top of the series) unless noted
How it was run: as §1

[6] = qHTS profiling of the MIPE4 collection as inhibitors of Plasmodium falciparum (HB3) proliferation (AID 743347);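 also: plate controls were DMSO vehicle wells for no effect and artemisinin wells for full effect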; conditions: P. falciparum HB3 in erythrocytes, SYBR Green DNA, 72 h; at 28.5 µM (top of the series) unless noted
How it was run: as §1

[7] = Ebola virus entry assay, green fluorescence channel
[8] = qHTS Assay for Identifying Gametocytocidal Compounds (AID 743244; active = well fitted curve in the direction sought with a large enough effect; an effect the other way counts as inactive or inconclusive;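 also: % is scaled to controls: 0 for no effect and ±100 for the full control effect; actives lower the fluorescent signal which means gametocytes are killed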); conditions: P. falciparum 3D7 stage III-V gametocytes, alamarBlue, 72 h; max response: stronger effect = lower value
How it was run: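 Stage III–V gametocytes of P. falciparum 3D7 were seeded at 20,000 cells/well onto pre-dispensed compounds. After 72 h, 37 °C, 5% CO2, alamarBlue was added for another 24 h.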

[9] = qHTS profiling for inhibitors of Plasmodium falciparum (HB3) proliferation (AID 743324; active = well fitted curve in the direction sought with a large enough effect; an effect the other way counts as inactive or inconclusive;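 also: 100% = DMSO vehicle wells and 0% = artemisinin-treated control wells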); conditions: Plasmodium falciparum HB3 blood-stage proliferation; at 28.7 µM (top of the series)
How it was run: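 SYBR Green fluorescence (485 ex/535 em) of lysed cultures, incubated overnight at room temperature in the dark, quantifies parasite DNA. Infected erythrocytes at 0.3% parasitemia and 2.5% hematocrit were exposed 72 h; values normalized to DMSO and 0.29 uM artemisinin controls.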

[10] = qHTS for compounds that reverse cellular toxicity of Amyloid beta (A-beta) peptide in yeast: LOPAC Validation Assay (AID 720559; active = well fitted curve in the direction sought with a large enough effect; an effect the other way counts as inactive or inconclusive;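 also: plate controls were DMSO for no effect and equimolar ferric chloride plus clioquinol rescue for full effect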)
How it was run: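 Activity is expressed relative to DMSO and an equimolar ferric chloride/clioquinol mix. Compounds were pinned into medium with A-beta-expressing yeast, grown 48 hr at 30 C, then read by absorbance at 600 nm.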

[11] = qHTS for Activators of Parkin Expression: LOPAC Validation Assay (FLuc Reporter) (AID 720573; active = well fitted curve in the direction sought with a large enough effect; an effect the other way counts as inactive or inconclusive;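 also: 0% = DMSO and 100% = positive control compounds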)
How it was run: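 A neuronal cell line harbouring FLuc and NLuc reporters behind the Parkin promoter was exposed to compounds for 24 h. Firefly luciferase signal, measured after 10 min with detection reagent, was scaled to DMSO and positive-control wells.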

[12] = target: T1, Hexokinase-4 (Homo sapiens) + Glucokinase regulatory protein (Homo sapiens) (UniProt P35557+Q14397); assay: qHTS assay for inhibitors of recombinant human GCK-GKRP interaction: Diaphorase-coupled assay (AID 743205; active = well fitted curve in the direction sought with a large enough effect; an effect the other way counts as inactive or inconclusive)
How it was run: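 Inhibitors of the GCK–GKRP complex relieve GKRP suppression of GCK, detected through a G6PDH–diaphorase cascade reducing resazurin. Human GST-GCK and FLAG-GKRP are used at 10 nM with 5 mM glucose and 0.4 mM ATP.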

[13] = target: T1, Hexokinase-4 (Homo sapiens) + Glucokinase regulatory protein (Homo sapiens); assay: qHTS assay for inhibitors of recombinant human GCK-GKRP interaction: ADP-Glo assay (AID 743206; active = well fitted curve in the direction sought with a large enough effect; an effect the other way counts as inactive or inconclusive;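 also: plate controls were DMSO plus enzyme for no effect and no enzyme for full effect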)
How it was run: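 Pin-transferred compounds meet a 15 nM GST-GCK/15 nM FLAG-GKRP/2 uM S6P mix (dispense concentrations). ATP is then added to 0.4 mM final with 5 mM glucose, and the reaction runs 60 min at room temperature. ADP is quantified luminescently.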

[14] = target: T1, Hexokinase-4 (Homo sapiens) + Glucokinase regulatory protein (Homo sapiens); assay: qHTS assay for inhibitors of recombinant human GCK-GKRP interaction: HTRF assay (AID 743207; active = well fitted curve in the direction sought with a large enough effect; an effect the other way counts as inactive or inconclusive;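 also: 0% = DMSO with GCK present and -100% = DMSO wells lacking GCK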)
How it was run: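 Steps: dispense GCK–GKRP complex (5 nM each, GST- and FLAG-tagged) with 2 uM S6P; pin in compounds; add XL665/Eu-cryptate-labelled antibodies; incubate 60 min at room temperature; read time-resolved FRET at 665 and 615 nm.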
For efficacy in this document: 0% is about no effect.

T1 sequence (P35557 whole entry, looked up): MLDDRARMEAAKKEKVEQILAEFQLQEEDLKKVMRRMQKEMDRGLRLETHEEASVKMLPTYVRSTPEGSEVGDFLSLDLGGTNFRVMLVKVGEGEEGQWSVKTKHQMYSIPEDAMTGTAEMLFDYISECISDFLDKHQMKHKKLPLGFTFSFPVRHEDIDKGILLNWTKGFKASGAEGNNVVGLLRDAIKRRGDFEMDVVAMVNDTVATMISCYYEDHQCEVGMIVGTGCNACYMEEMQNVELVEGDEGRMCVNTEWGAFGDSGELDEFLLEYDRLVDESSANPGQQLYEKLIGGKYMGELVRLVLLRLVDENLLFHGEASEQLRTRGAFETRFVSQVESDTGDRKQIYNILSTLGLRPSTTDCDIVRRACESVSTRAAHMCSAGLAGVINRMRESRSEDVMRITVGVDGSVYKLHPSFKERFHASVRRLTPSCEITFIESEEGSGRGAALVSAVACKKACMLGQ
T1 sequence (Q14397 whole entry, looked up): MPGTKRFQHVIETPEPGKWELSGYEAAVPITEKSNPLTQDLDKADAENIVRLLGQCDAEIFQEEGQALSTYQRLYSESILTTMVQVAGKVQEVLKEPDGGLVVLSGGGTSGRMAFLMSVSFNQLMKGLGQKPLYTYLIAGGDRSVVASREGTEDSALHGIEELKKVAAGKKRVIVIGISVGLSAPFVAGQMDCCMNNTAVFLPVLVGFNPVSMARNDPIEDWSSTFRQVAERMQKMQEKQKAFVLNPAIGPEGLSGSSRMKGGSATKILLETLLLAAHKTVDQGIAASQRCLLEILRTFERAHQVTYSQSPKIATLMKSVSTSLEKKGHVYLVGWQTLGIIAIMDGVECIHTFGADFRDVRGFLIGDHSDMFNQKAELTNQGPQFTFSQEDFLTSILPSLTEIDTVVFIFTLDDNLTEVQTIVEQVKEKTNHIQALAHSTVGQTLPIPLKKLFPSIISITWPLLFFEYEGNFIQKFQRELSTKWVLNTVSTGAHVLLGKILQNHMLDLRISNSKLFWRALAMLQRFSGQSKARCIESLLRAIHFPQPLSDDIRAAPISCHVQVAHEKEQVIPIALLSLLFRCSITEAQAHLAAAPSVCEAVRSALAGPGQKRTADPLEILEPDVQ

## Cn1cc(C2=C(c3cn(C4CCN(Cc5ccccn5)CC4)c4ccccc34)C(=O)NC2=O)c2ccccc21
[1]
  remaining parasite growth % (stronger effect = lower value): 94.2%
[2]
  activity, percent of control: 70%
[3]
  parasite growth, % of DMSO control: 11.5%
[4]
  parasite growth remaining, % of DMSO control (lower = more inhibition): 19.9%
[5]
  parasite growth, % of control (lower = inhibition): 21.1%
[6]
  growth, % of control: 6.8%
[7]
  efficacy: 36.4% (inactive)

## CNC(=O)N1N=C(c2ccc(N)cc2)c2cc3c(cc2CC1C)OCO3 (centres undefined)
[8]
  max response: -1.27% (inactive)
[1]
  remaining parasite growth % (stronger effect = lower value): 46.2%
[2]
  activity, percent of control: 92.1%
[9]
  remaining proliferation (% of control), lower = more inhibition: 83.9%
[3]
  parasite growth, % of DMSO control: 269%
[4]
  parasite growth remaining, % of DMSO control (lower = more inhibition): 107%
[5]
  parasite growth, % of control (lower = inhibition): 67.9%
[6]
  growth, % of control: 248%

## NCCc1cc(O)c(O)cc1O
[8]
  max response: 0.974% (inactive)
[7]
  efficacy: -42% (inactive)

## CC1NCCOC1c1ccccc1 (centres undefined)
[8]
  max response: 1.41% (inactive)
[7]
  efficacy: -41.7% (inactive)

## Cn1c(CCCC(=O)O)nc2cc(N(CCCl)CCCl)ccc21
[8]
  max response: -0.45% (inactive)
[1]
  remaining parasite growth % (stronger effect = lower value): 92.7%
[2]
  activity, percent of control: 105%
[3]
  parasite growth, % of DMSO control: 97.1%
[4]
  parasite growth remaining, % of DMSO control (lower = more inhibition): 81.5%
[5]
  parasite growth, % of control (lower = inhibition): 85.2%
[6]
  growth, % of control: 104%

## COc1cc([C@@H]2c3cc4c(cc3[C@H](O)[C@H]3COC(=O)[C@H]23)OCO4)cc(OC)c1OC
[8]
  max response: 11.4% (inactive)
[1]
  remaining parasite growth % (stronger effect = lower value): 68.4% and 104%
[2]
  activity, percent of control: 62.7% and 121%
[9]
  remaining proliferation (% of control), lower = more inhibition: 5.53% and 99%
[3]
  parasite growth, % of DMSO control: 11%
[4]
  parasite growth remaining, % of DMSO control (lower = more inhibition): 89.6%
[6]
  growth, % of control: 6.71%
[7]
  efficacy: 25.2% (inactive)

## CNC(=O)c1ccc(N2C(=S)N(c3ccc(C#N)c(C(F)(F)F)c3)C(=O)C23CCC3)cc1F
[8]
  max response: -1.03% (inactive)
[1]
  remaining parasite growth % (stronger effect = lower value): 74.2%
[2]
  activity, percent of control: 76.1%
[9]
  remaining proliferation (% of control), lower = more inhibition: 43.8%
[3]
  parasite growth, % of DMSO control: 36.9%
[4]
  parasite growth remaining, % of DMSO control (lower = more inhibition): 81.7%
[5]
  parasite growth, % of control (lower = inhibition): 45.4%
[6]
  growth, % of control: 69.7%

## CC(O)(CS(=O)(=O)c1ccc(F)cc1)C(=O)Nc1ccc(C#N)c(C(F)(F)F)c1 (centres undefined)
[10]
  outcome: inactive
[11]
  outcome: inactive
[12]
  outcome: inactive
[13]
  outcome: inactive
[14]
  outcome: inactive
[8]
  max response: 4.22% (inactive) and -26.1% (inactive)
[1]
  remaining parasite growth % (stronger effect = lower value): 91.3%
[2]
  activity, percent of control: 89.3%
[9]
  remaining proliferation (% of control), lower = more inhibition: 70.9%
[3]
  parasite growth, % of DMSO control: 61.4%
[4]
  parasite growth remaining, % of DMSO control (lower = more inhibition): 102%
[5]
  parasite growth, % of control (lower = inhibition): 64.8%
[6]
  growth, % of control: 81.9%

## CC(C)(C)NCC(O)c1cc(Cl)c(N)c(Cl)c1 (centres undefined)
[8]
  max response: -5.19% (inactive)
[7]
  efficacy: -12% (inactive)

## CN(C)CCN(C)CCc1ccc(Cl)c(Cl)c1
[1]
  remaining parasite growth % (stronger effect = lower value): 55.4%
[2]
  activity, percent of control: 25%
[9]
  remaining proliferation (% of control), lower = more inhibition: 36.8%
[3]
  parasite growth, % of DMSO control: 50%
[4]
  parasite growth remaining, % of DMSO control (lower = more inhibition): 32%
[5]
  parasite growth, % of control (lower = inhibition): 18.2%
[6]
  growth, % of control: 72.7%

## COC[C@@H](NC(C)=O)C(=O)NCc1ccccc1
[3]
  parasite growth, % of DMSO control: 371%
[4]
  parasite growth remaining, % of DMSO control (lower = more inhibition): 113%
[5]
  parasite growth, % of control (lower = inhibition): 165%
[6]
  growth, % of control: 737%
[7]
  efficacy: -31.5% (inactive)
